Source: the supplement of paper PMC10849652
About 7,900 targets were measured; listed, in parts, are those with a hit and a random draw of the rest. About 0.6% of all pairs of compound and target were hits.

Compound: c1cn2cc(-c3ccc4cn[nH]c4c3)nc(Nc3ccc(N4CCOCC4)cc3)c2n1 [entospletinib]
Experiment: log2 fold change, soluble protein after heating vs DMSO (PISA); higher = thermal stabilisation; K562 cells, 10 uM, 30 min; active = over 0.2 and 3.5 SD of the protein, either way, in both replicates (recomputed)
Procedure, shortened: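 Quantification of soluble protein used TMTpro 16plex LC-MS/MS, with channel sums equalised. Samples were the supernatant after 21,000xg for 90 min of pooled aliquots from K562 cells (2×10^6 cells/mL) treated with 10 μM compound for 30 min, heated for 3 min over 48°C-58°C, and extracted in PBS with 0.5% NP-40 at 4°C. Values, from duplicates, describe thermal stability against control samples on a log2 fold-change scale.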

Chain of UniProt P13498 (P13498 whole entry, looked up): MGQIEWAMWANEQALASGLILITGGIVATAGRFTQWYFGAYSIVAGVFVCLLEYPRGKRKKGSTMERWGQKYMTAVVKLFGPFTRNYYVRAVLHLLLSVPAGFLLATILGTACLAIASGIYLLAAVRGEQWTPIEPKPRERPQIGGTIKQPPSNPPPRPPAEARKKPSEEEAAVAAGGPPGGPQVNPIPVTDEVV
Chain of UniProt P50402 (P50402 whole entry, looked up): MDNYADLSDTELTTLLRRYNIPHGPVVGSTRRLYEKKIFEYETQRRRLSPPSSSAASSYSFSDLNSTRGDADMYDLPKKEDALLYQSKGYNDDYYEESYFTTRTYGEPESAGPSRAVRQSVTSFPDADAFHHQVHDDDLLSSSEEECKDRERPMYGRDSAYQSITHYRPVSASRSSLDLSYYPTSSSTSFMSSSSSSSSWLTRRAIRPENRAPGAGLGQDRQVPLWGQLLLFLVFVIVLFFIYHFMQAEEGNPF
Chain of UniProt Q9H467 (Q9H467 whole entry, looked up): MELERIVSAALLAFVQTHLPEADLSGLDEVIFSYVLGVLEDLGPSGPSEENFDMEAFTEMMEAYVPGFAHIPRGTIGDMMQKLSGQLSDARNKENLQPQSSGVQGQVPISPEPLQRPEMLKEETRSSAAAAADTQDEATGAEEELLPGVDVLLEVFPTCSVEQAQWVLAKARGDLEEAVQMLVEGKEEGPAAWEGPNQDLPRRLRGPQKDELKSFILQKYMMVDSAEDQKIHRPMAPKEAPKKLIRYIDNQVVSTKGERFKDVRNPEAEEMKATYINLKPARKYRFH
Chain of UniProt Q8N8J7 (Q8N8J7 whole entry, looked up): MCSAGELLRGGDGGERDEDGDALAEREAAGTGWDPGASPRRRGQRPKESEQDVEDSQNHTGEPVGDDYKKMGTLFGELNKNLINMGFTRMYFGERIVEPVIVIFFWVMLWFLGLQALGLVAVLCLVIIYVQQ
Chain of UniProt Q8N612 (Q8N612 whole entry, looked up): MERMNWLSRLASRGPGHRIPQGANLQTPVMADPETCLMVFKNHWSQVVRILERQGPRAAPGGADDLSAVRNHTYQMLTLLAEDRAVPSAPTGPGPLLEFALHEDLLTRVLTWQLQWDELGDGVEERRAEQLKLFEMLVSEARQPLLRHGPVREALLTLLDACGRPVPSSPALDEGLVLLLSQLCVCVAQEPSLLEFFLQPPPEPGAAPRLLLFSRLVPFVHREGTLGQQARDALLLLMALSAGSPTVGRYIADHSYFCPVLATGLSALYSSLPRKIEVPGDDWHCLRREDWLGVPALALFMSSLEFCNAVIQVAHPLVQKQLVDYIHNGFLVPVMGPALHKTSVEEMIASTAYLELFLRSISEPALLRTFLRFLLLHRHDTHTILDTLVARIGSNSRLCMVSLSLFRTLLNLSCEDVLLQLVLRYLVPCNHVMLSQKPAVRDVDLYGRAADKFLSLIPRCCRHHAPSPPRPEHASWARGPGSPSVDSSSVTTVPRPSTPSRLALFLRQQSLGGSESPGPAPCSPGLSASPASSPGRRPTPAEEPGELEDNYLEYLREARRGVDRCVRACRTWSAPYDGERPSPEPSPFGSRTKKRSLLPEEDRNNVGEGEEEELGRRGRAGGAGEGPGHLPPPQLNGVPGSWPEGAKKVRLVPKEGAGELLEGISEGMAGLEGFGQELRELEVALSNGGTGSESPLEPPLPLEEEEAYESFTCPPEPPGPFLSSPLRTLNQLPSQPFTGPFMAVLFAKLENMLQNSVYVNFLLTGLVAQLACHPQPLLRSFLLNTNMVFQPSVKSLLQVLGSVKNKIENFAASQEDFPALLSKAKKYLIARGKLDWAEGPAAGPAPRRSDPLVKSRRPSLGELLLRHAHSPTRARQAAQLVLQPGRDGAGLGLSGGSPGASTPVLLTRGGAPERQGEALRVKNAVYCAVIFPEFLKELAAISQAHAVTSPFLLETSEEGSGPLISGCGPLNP
Chain of UniProt Q9HBU6 (Q9HBU6 whole entry, looked up): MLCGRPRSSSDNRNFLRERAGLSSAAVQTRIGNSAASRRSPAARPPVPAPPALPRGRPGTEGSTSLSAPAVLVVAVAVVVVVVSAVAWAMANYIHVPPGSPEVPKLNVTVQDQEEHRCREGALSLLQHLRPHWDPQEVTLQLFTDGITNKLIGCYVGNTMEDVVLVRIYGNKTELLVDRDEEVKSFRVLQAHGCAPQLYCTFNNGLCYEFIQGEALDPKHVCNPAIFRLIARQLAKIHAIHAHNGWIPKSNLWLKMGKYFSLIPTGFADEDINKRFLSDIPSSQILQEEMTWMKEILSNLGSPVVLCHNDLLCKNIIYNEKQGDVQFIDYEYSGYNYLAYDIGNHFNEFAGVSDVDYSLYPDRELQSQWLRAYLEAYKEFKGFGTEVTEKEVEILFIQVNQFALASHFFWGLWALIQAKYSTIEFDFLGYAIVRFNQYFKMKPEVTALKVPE
Chain of UniProt Q15369 (Q15369 whole entry, looked up): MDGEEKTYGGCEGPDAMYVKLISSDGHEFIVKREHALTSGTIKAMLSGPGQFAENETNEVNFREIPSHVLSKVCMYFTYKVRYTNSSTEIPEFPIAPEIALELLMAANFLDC
Chain of UniProt Q13409 (Q13409 whole entry, looked up): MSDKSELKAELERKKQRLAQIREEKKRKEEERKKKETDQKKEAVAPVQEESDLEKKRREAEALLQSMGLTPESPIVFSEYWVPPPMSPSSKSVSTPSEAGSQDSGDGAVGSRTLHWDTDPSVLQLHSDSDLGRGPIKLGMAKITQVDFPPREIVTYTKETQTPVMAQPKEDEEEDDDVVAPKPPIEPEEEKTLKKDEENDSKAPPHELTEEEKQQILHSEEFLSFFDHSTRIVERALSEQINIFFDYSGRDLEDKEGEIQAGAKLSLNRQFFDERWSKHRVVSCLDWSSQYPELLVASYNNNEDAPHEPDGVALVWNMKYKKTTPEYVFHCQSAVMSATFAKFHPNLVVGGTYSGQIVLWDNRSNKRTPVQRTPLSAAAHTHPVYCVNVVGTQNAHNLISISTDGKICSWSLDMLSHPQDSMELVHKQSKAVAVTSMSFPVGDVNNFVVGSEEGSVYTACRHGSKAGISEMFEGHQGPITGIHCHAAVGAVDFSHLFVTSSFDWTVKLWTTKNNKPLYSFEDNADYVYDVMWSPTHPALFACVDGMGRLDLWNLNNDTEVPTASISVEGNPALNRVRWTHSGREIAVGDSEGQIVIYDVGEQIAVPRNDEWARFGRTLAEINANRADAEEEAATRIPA
Chain of UniProt P00374 (P00374 whole entry, looked up): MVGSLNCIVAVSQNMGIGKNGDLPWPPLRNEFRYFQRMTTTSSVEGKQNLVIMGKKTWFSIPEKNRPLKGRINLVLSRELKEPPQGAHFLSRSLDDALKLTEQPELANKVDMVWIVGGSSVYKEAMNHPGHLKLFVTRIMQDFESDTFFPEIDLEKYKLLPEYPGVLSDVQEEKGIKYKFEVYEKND
Chain of UniProt Q86UK5 (Q86UK5 whole entry, looked up): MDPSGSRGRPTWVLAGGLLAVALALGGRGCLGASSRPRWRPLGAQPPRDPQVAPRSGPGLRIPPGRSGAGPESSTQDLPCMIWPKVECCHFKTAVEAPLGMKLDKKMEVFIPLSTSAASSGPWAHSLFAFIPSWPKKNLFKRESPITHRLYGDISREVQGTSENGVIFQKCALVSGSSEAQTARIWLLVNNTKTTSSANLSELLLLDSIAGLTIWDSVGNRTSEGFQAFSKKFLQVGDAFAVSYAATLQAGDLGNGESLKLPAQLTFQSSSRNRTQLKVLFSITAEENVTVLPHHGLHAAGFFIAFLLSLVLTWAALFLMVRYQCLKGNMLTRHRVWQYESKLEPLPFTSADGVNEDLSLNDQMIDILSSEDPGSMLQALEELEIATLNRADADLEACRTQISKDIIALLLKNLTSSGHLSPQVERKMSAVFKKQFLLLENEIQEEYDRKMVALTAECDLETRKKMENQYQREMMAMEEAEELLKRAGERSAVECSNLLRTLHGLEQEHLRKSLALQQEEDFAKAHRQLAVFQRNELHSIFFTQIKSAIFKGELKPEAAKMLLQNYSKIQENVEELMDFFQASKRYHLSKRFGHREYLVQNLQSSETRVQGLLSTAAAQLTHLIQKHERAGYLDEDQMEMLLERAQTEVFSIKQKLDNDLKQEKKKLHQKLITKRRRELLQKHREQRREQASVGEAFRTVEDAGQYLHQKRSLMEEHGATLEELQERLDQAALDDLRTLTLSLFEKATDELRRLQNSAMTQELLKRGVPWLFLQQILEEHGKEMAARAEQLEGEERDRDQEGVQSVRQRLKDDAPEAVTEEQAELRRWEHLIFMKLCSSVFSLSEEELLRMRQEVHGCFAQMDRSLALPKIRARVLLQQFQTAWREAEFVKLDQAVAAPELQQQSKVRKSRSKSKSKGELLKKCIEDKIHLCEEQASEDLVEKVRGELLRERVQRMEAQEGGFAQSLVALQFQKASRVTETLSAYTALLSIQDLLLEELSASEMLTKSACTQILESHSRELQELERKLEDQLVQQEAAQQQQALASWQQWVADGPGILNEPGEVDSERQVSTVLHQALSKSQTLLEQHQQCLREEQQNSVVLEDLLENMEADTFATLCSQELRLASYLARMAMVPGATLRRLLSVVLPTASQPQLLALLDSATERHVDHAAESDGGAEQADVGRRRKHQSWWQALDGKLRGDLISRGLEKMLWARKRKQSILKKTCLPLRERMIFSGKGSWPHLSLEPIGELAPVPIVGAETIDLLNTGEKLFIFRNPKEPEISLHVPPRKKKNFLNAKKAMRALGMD
Chain of UniProt P09668 (P09668 whole entry, looked up): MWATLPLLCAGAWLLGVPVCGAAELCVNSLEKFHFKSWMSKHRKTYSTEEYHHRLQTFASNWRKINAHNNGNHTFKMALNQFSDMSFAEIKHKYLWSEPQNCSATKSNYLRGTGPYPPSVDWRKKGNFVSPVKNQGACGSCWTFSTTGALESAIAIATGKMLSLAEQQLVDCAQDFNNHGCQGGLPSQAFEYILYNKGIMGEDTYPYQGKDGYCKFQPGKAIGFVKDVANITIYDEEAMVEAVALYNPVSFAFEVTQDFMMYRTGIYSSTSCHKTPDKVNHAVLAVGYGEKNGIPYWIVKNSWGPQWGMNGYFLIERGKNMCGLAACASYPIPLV

log2 fold change, inactive:
EMD (UniProt P50402) 0.102, EEF2K (UniProt O00418) 0.09, DUS3L (UniProt Q96G46) -0.086, ECH1 (UniProt Q13011) 0.024, DLD (UniProt P09622) 0.051, CTSH (UniProt P09668) -0.021, EXOC1 (UniProt Q9NV70) -0.035, DYNC1I2 isoform 2 (UniProt Q13409) 0.082, EIF4E2 (UniProt O60573) -0.107, ELOC (UniProt Q15369) 0.028, ESYT1 isoform 2 (UniProt Q9BSJ8) 0.003, EXOC4 (UniProt Q96A65) -0.067, DEGS1 (UniProt O15121) -0.03, DNM2 (UniProt P50570) -0.017, CTSA (UniProt P10619) 0.041, DYRK1A isoform 2 (UniProt Q13627) 0.003, EXOC6 (UniProt Q8TAG9) 0.014, DUS2 (UniProt Q9NX74) -0.063, DNAH11 (UniProt Q96DT5) 0.115, ETNK1 (UniProt Q9HBU6) -0.008, DNAH10 (UniProt Q8IVF4) -0.132, DHFR (UniProt P00374) 0.013, FAM117B (UniProt Q6P1L5) 0.009, ELOVL1 (UniProt Q9BW60) -0.007, FAM160A2 isoform 2 (UniProt Q8N612) 0.039, EVC2 (UniProt Q86UK5) -0.104, CYBA (UniProt P13498) 0.069, CUEDC2 (UniProt Q9H467) 0.01, CTSZ (UniProt Q9UBR2) 0.13, DOCK8 (UniProt Q8NF50) -0.044, CWF19L2 (UniProt Q2TBE0) -0.162, CTU1 (UniProt Q7Z7A3) 0.006, DCTPP1 (UniProt Q9H773) -0.008, FAM241A (UniProt Q8N8J7) -0.008
